Our source for the inhibition values is PubChem BioAssay.

Calls of active or inactive are those of the source. No rule for the calls is given here.

The test deals with Pantothenate synthetase (Mycobacterium tuberculosis (strain ATCC 25618 / H37Rv)) (UniProt P9WIL5). Put plainly: Recombinant Mtb pantothenate synthetase (PanC) inhibitors, coupled enzyme, confirmatory (AID 375).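 Also: 0% = full reaction with vehicle and 100% = no enzyme background.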 Conditions: coupled enzyme assay; at 10 µM, stronger effect = higher value.
Pantothenate synthetase (Mycobacterium tuberculosis (strain ATCC 25618 / H37Rv)), sequence (P9WIL5 whole entry, looked up): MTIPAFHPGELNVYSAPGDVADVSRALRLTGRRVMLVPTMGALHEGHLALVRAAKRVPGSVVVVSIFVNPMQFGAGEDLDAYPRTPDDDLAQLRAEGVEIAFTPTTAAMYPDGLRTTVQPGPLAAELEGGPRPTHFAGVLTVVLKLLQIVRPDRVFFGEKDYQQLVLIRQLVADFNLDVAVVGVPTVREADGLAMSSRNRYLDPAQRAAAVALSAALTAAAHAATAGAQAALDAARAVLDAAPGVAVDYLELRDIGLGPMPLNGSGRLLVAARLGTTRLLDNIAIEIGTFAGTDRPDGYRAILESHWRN
The inhibition is how much of the control response was suppressed. Consider `CCCCCOC(=O)C1=C(C)N(C)C(=O)NC1c1cc(Br)c(O)c(OC)c1` (stereo not given), for which the inhibition is 0% (inactive).

On to `CCOc1ccc(/C=N/n2cnnc2)cc1`, for which the inhibition is 3% (inactive).

Consider `Cn1cc(Cl)c(C(=O)N(Cc2ccccc2)c2ccccn2)n1`, for which the inhibition is 0% (inactive).

For `CN(C)c1nc(N)nc(CSc2nnnn2-c2cccc3ccccc23)n1`, the inhibition was 0% (inactive).

In the case of `COc1ccc(NC(=O)Cn2nnc(-c3ccccc3F)n2)cc1Cl`, the inhibition is 0% (inactive).

Take `CCOc1ccc(C(c2nnnn2Cc2ccccc2)N2CCN(C(=O)c3ccco3)CC2)cc1` (stereo not given): the inhibition is 2% (inactive).

With `CC1=C(C(=O)Nc2ccccc2)C(c2ccco2)C(C#N)=C(SCC(=O)Nc2cccc(C)c2C)N1` (stereo not given), the inhibition was 1% (inactive).

In the case of `Cc1ccccc1-n1c(Cn2c(=O)sc3ccccc32)nnc1SCC(N)=O`, the inhibition is 3% (inactive).

Regarding `Fc1ccc(-n2c(Cc3ccccc3)nnc2SCc2nc(-c3cccs3)no2)cc1`, the inhibition was 0% (inactive).

`COc1cccc(CNc2cccc3cccnc23)c1O`: the inhibition is 0% (inactive).

Turning to `Cc1nc2ncnn2c(C)c1CCC(=O)NCCCN1CCN(c2cccc(Cl)c2)CC1`, the inhibition was 0% (inactive).

For `Cc1nc(Sc2cccn2C)c(C(F)(F)F)c(=O)[nH]1`, the inhibition is 0% (inactive).

Turning to `Cc1ccc2cc(C(c3nnnn3CC3CCCO3)N3CCCC4(CCCCC4)C3)c(=O)[nH]c2c1` (stereo not given), the inhibition was 0% (inactive).

Turning to `O=C(Nc1ccc(N2CCOCC2)cc1)c1cccc(S(=O)(=O)N2CCCC2)c1`, the inhibition was 0% (inactive).

As to `COc1ccc(-c2nnc(-c3cccs3)o2)cc1OC`, the inhibition was 0% (inactive).

Regarding `CCOC(=O)c1sc2nc(SCC(=O)NCc3ccco3)n(Cc3ccccc3)c(=O)c2c1C`, the inhibition is 0% (inactive).

Turning to `CCN1C(=O)c2ccccc2S(=O)(=O)c2ccc(C(=O)NCc3cccnc3)cc21`, the inhibition is 0% (inactive).

Regarding `Cc1cc(C(=O)NCCN2CCCCC2C)n(-c2ccccc2)n1` (stereo not given), the inhibition is 0% (inactive).

For the compound `NS(=O)(=O)c1cc2c(cc1Cl)NC=NS2(=O)=O`, the inhibition was 3% (inactive).

Consider `Cn1c(=O)c2c(nc(CN3CCN(c4ccccc4F)CC3)n2CCN2CCOCC2)n(C)c1=O`, for which the inhibition was 0% (inactive).

Turning to `Oc1c(C(c2ccccc2)N2CCc3ccccc3C2)sc2ncnn12` (stereo not given), the inhibition was 0% (inactive).

As to `COc1ccc(CN2C(=O)C(O)(CC(=O)c3c(C)n[nH]c3C)c3ccccc32)cc1OC` (stereo not given), the inhibition was 0% (inactive).

As to `C=C(C)C1Cc2c(C)nn(-c3nc(C)cc(C)n3)c2C1` (stereo not given), the inhibition is 0% (inactive).

For the compound `O=C1CC(c2ccc(F)c(Br)c2)C2=C(CCCC2=O)N1` (stereo not given), the inhibition was 5% (inactive).

For the compound `Cc1onc(-c2ccccc2Cl)c1C(=O)NCCn1c(C)cc2ccccc21`, the inhibition was 8% (inactive).

With `CC(C(=O)Nc1ccccc1-c1ccccc1)N1CCN(C(=O)c2ccco2)CC1` (stereo not given), the inhibition was 0% (inactive).

With `CC(Oc1ccccc1)C(=O)NC1CC(C)(C)NC(C)(C)C1` (stereo not given), the inhibition was 0% (inactive).

`COc1ccc(NC(=O)CSc2nc3c(c(=O)n2-c2ccc(F)cc2)SCC3)c(OC)c1`: the inhibition is 0% (inactive).

`CCOC(=O)N1CCN(c2cc3[nH]c(=S)[nH]c3cc2F)CC1`: the inhibition is 2% (inactive).

Regarding `COc1ccc(-c2nnc(SCC(=O)N3CCCCC3)o2)cc1OC`, the inhibition is 0% (inactive).

Take `CCC(CC)C1C(C#N)=C(N)Oc2n[nH]c(C)c21` (stereo not given): the inhibition is 0% (inactive).

As for `CCOC(=O)N1CCN(C(=O)c2ccc3c(=O)n(CCc4ccccc4)c(=O)[nH]c3c2)CC1`, the inhibition was 0% (inactive).

On to `COc1ccc(C2CC(=O)c3cnc(NC(=O)c4ccccc4OC)nc3C2)c(OC)c1` (stereo not given), for which the inhibition was 8% (inactive).

For the compound `CCN1CCN(C(=O)c2oc(=O)c3ccccc3c2-c2ccc(C)cc2)CC1`, the inhibition is 0% (inactive).

As for `CCCc1nc2ccccc2c2nc(N)nn12`, the inhibition is 5% (inactive).

On to `Cc1ccc(CNC(=O)CSc2n[nH]c(N)n2)cc1`, for which the inhibition was 0% (inactive).

As to `Cc1csc2ncc(C(=O)Nc3ccccc3Cl)c(=O)n12`, the inhibition is 3% (inactive).

With `O=C(C1COc2ccccc2O1)N1CCCC1` (stereo not given), the inhibition was 0% (inactive).

In the case of `Cn1c(=O)c2c(ncn2CCO)n(C)c1=O`, the inhibition was 1% (inactive).

Take `COc1ccc(CNc2nc(SCC(=O)NCc3ccco3)nc3ccccc23)cc1`: the inhibition is 10% (inactive).
